Reference: PubChem BioAssay AID624483 (NMMLSC, 2012)
About 11,000 (3.1%) of roughly 360,000 compounds were called active. Another 2% or so got no clear call; they are omitted. Cut-off read from the data, not from the text of the source: active = fluorescence intensity above about 16000; inconclusive = no clear call, values can overlap the other calls; inactive = below that. Only a selection was taken, and actives are over-represented in it overall.

assay: compound fluorescence in toxin protease inhibitor counterscreen, primary screen, artefact control for toxin protease inhibitor project, biochemical, multiplex microsphere, HTS (AID 624483); details: compound autofluorescence counterscreen, microsphere flow cytometry; active compounds read high

Row | SMILES | fluorescence intensity
1 | Cc1cccc(C(=O)OCC(=O)Nc2sccc2C(N)=O)c1C | 3570 (inactive)
2 | COc1cccc(CNc2nc(NCc3cccs3)nc3ccsc23)c1 | 3840 (inactive)
3 | CCCCNC(=O)CSc1nccn1Cc1ccccc1 | 8790 (inactive)
4 | COC(=O)[C@]12CCCCC=C1N(Cc1ccc(Cl)cc1Cl)C(=O)[C@H](CC(=O)NCc1cccc3ccccc13)C2 | 5890 (inactive)
5 | COc1ccc(-c2cc(-c3ccc(N)cc3)nc(N)c2C#N)cc1OC | 4760 (inactive)
6 | CN(C)c1nc(N)nc(Cn2nnc(-c3ccc(C(F)(F)F)cc3)n2)n1 | 5180 (inactive)
7 | O=C(CN1CCOCC1)N/N=C/c1ccc(-c2ccc(Br)cc2)o1 | 6290 (inactive)
8 | C/C(CCc1ccccc1)=N\NC(=O)c1ccc(CN2CCOCC2)cc1 | 2210 (inactive)
9 | CC(C)(C)c1nnc(N/N=C/c2ccc(O)cc2)n(N)c1=O | 9530 (inactive)
10 | Cc1nc2c(-c3ccc(F)cc3)c(C)nn2c(C)c1CCC(=O)NCc1ccco1 | 5410 (inactive)
11 | CCOc1ccc(C(=O)Nc2cccc(SC)c2)cc1 | 2060 (inactive)
12 | COc1ccc(OC)c(CN2C(=O)CCC2(C)c2nnnn2Cc2ccccc2)c1 (stereo not given) | 5850 (inactive)
13 | C=CCN(CC=C)C(=O)CN1C(=O)c2ccccc2C1=O | 16300 (active)
14 | Cc1ccc(-c2nc3c(Cl)cc(C(F)(F)F)cn3c2Cc2cccc(Cl)c2)cc1 | 5350 (inactive)
15 | CCN(CCN(C)C)C(=O)c1ccc2nc(C)c(N(C)C(=O)CCc3ccccc3)n2c1 | 3720 (inactive)
16 | O=C(Nc1ccccc1)c1ccccc1NC(=O)C(F)(F)F | 9920 (inactive)
17 | Cc1nc(C)c(C(=O)Nc2ccc(C)c(F)c2)o1 | 20400 (active)
18 | Cc1ccc(-c2nc(C)sc2CC(=O)OCC(=O)Nc2c(F)cccc2F)cc1 | 2600 (inactive)
19 | COc1ccc(C(=O)NCc2ccccc2C)cc1S(=O)(=O)NC1CCCC1 | 3480 (inactive)
20 | C=CCSc1nnc(Cn2c(=O)sc3ccccc32)n1C | 5480 (inactive)
21 | COC(=O)c1ccc2nc(-c3ccc(OC)c(OC)c3)c(Cc3ccccc3)n2c1 | 4370 (inactive)
22 | CC1CCN(Cc2nc(-c3ccc(Cl)cc3)no2)CC1 | 6270 (inactive)
23 | Cc1onc(-c2ccccc2)c1C(=O)N1CCN(S(=O)(=O)c2ccccc2C(F)(F)F)CC1 | 3570 (inactive)

Row | SMILES | fluorescence intensity
24 | COC(=O)Nc1ccc(S(=O)(=O)N(C)CC(F)(F)C(F)F)cc1 | 3990 (inactive)
25 | CC1(C(=O)NS(=O)(=O)c2cccc(F)c2)CCN1C(=O)Cc1cc(F)ccc1F (stereo not given) | 3880 (inactive)
26 | CC[C@@H]1CC2=C(C(=O)OC(C)(C)O2)[C@@H](CC)O1 | 5670 (inactive)
27 | COCCNc1nc(Nc2ccccc2Cl)c2sc(-c3ccccc3)cc2n1 | 3680 (inactive)
28 | COC(CNC(=O)c1ccc2c(c1)ncn2-c1cc(C)cc(C)c1)OC | 3480 (inactive)
29 | Cc1cc(=O)oc2cc(NC(=O)C(C)Oc3ccccc3)ccc12 (stereo not given) | 5330 (inactive)
30 | C=C(C)c1cccc(C(C)(C)NC(=O)NC2CCCC2)c1 | 9090 (inactive)
31 | CNN/C(N=Cc1ccc([N+](=O)[O-])s1)=N\S(=O)(=O)c1cc(C)c(Cl)cc1SCc1ccccc1 | 3540 (inactive)
32 | CC(CC(=O)Nc1ccc(F)cc1F)S(=O)(=O)c1ccc2c(c1)NC(=O)CO2 (stereo not given) | 6050 (inactive)
33 | COc1cccc(NC(=O)CCNS(=O)(=O)c2ccc3c(c2)oc(=O)n3C)c1 | 4240 (inactive)
34 | CCN(CC)C(=O)C(=O)c1cn(CC(=O)NCc2ccc3c(c2)OCO3)c2ccccc12 | 4830 (inactive)
35 | CC(C(=O)NC1CCCC1)N1CCN(S(=O)(=O)c2ccccc2Cl)CC1 (stereo not given) | 4750 (inactive)
36 | Cc1ccc(SCCSc2ncccn2)cc1 | 4180 (inactive)
37 | O=S(=O)(NCCc1ccncc1)c1ccccc1 | 3020 (inactive)
38 | CCOC(=O)C1CCN(c2ncnc3c2oc2ccc(Br)cc23)CC1 | 22700 (active)
39 | COc1ccc(NC(=O)COC(=O)c2n[nH]c3ccccc23)c(OC)c1 | 5180 (inactive)
40 | CC(=O)Nc1ccc(S(=O)(=O)N2CCN(S(=O)(=O)c3cccs3)CC2)cc1 | 6050 (inactive)
41 | Cc1cccc(C)c1N1CCN(S(=O)(=O)N2CCCCC2)CC1 | 3490 (inactive)
42 | COc1cc(CCN=Cc2ccccc2O)c([N+](=O)[O-])cc1OC | 6170 (inactive)
43 | CCOC(=O)c1sc(NC(=O)CSc2nc(C)cc(C(F)(F)F)n2)c(C#N)c1C | 20700 (active)
44 | COc1ccc2c(c1)CCc1c(C(=O)N3CCCC3)noc1-2 | 21100 (active)
45 | CCOC(=O)C1CCN(C(c2cc3cc(C)cc(C)c3[nH]c2=O)c2nnnn2C2CCCCC2)CC1 (stereo not given) | 11300 (inactive)
46 | COc1cccc(OCCOc2cccc(/C=N/n3cnnc3)c2)c1 | 23900 (active)

Row | SMILES | fluorescence intensity
47 | COc1cc(Cl)c(C)cc1NC(=O)CSc1nnc(-c2cccnc2)n1Cc1ccco1 | 20700 (active)
48 | C=CCc1ccc(OCCOc2cccc(/C=N/n3cnnc3)c2)c(OC)c1 | 2600 (inactive)
49 | Cc1c(C=O)c2ccccc2n1CC(=O)O | 4440 (inactive)
50 | O=c1cc(C(F)(F)F)[nH]c(=O)n1C1CCCCC1 | 24200 (active)
51 | CCCC(=O)N1c2ccccc2NC2=C(C(=O)CCC2)C1c1ccc(F)cc1 (stereo not given) | 6490 (inactive)
52 | Cc1cc(Br)cn2c(Cc3ccccc3C(F)(F)F)c(C3CCCCC3)nc12 | 4420 (inactive)
53 | C[C@@H]1CN([C@@H](C)CO)C(=O)c2c(c3ccccc3n2C)-c2ccccc2CO[C@H]1CN(C)C(=O)C1CC1 | 3570 (inactive)
54 | Cc1ccc(C(=O)Nc2ncccc2C)cc1S(=O)(=O)N1CCOCC1 | 5280 (inactive)
55 | CC(=O)N1Cc2cc(C(=O)NCc3cccc(F)c3)nc(-c3cccc(C4=CCCC4)c3)c2[C@H]1CCO | 5550 (inactive)
56 | O=C(Cc1csc(Nc2nc(=S)[nH]c3ccccc23)n1)NCCCN1CCN(c2cccc(Cl)c2)CC1 | 4240 (inactive)
57 | Cc1ccc(S(=O)(=O)N2CCN(C(=O)CCC(=O)NC3CCCc4ccccc43)CC2)cc1 (stereo not given) | 7770 (inactive)
58 | COc1ccccc1-n1cnc2cc(NS(=O)(=O)c3ccccc3)ccc21 | 3550 (inactive)
59 | N=c1c2c3c(sc2ncn1N)CCCCC3 | 19400 (active)
60 | O=C(CCCn1c(SCC(=O)c2ccccc2)nc2ccccc2c1=O)NCC1CCCO1 (stereo not given) | 23800 (active)
61 | Cc1ccc(NS(=O)(=O)c2c(C)[nH]c(=O)[nH]c2=O)cc1C | 10900 (inactive)
62 | CC(=O)Nc1ccc(C(=O)CSc2nnc(Cc3ccccc3)o2)cc1 | 16300 (active)
63 | Cc1oc(-c2ccccc2Cl)[n+]([O-])c1C | 25200 (active)
64 | COc1cc(/C=C(/NC(=O)c2ccccc2)C(=O)Nc2cccc(O)c2)c([N+](=O)[O-])cc1OC | 11300 (inactive)
65 | CN(CC(=O)Nc1ccccc1Cl)C(=O)COc1cccc2c1OC(C)(C)C2 | 5770 (inactive)
66 | CC(=NC1CCN(Cc2ccccc2)CC1)c1c(O)[nH]c(=O)[nH]c1=O | 22800 (active)
67 | CC(=O)Nc1cccc(OCC(=O)/C=C2\N(C)c3ccccc3C2(C)C)c1 | 3790 (inactive)
68 | Cn1cnnc1Sc1ccc(S(C)(=O)=O)cc1[N+](=O)[O-] | 3290 (inactive)
69 | COC(=O)c1ccc(S(=O)(=O)N2CCc3ccccc3C2)cc1 | 3480 (inactive)

Row | SMILES | fluorescence intensity
70 | CN1CCN(C(=O)c2ccc(-c3cc4nc(NCc5cccnc5)n(C)c(=O)c4s3)cc2)CC1 | 3940 (inactive)
71 | Cc1ccc(NC(=O)NC(=O)c2ccccc2)cc1F | 4110 (inactive)
72 | O=C(Oc1ccccc1)c1ccc2nccnc2c1 | 16700 (active)
73 | CCOC(=O)c1cnn(Cc2ccccc2Cl)c1N | 24600 (active)
74 | CCC(=NCCCO)c1c(O)n(-c2ccc(OC)cc2)c(=O)[nH]c1=O | 3280 (inactive)
75 | COc1cccc(NC(=O)C2(C)CCN2C(=O)CCC2CCCC2)c1 (stereo not given) | 2920 (inactive)
76 | O=c1c2ccccc2nnn1CSc1nnnn1-c1ccccc1 | 16800 (active)
77 | Cc1cc(C(F)(F)F)nc(SCC(=O)Nc2nccs2)n1 | 4960 (inactive)
78 | CC1(C(=O)NCc2ccco2)Cc2c(-c3ccc4c(c3)OCO4)ccnc2O1 (stereo not given) | 4110 (inactive)
79 | COc1cccc(-c2cc(NC(C)=O)c3ncc(-c4cccc(C(C)=O)c4)n3c2)c1 | 3560 (inactive)
80 | O=C(NCc1ccccc1)C1c2ccccc2OCC(=O)N1CCCN1CCOCC1 (stereo not given) | 4950 (inactive)
81 | CC1(C(=O)O)CCN1C(=O)/C=C/c1ccccc1 (stereo not given) | 3910 (inactive)
82 | O=C(NCC(=O)N1CCC2(CC1)NCCc1[nH]cnc12)c1ccc(Br)cc1 | 4440 (inactive)
83 | COc1cccc(-c2cnc3c(NC(C)=O)cc(-c4cccc(NC(C)=O)c4)cn23)c1 | 3610 (inactive)
84 | C#CCCCc1nc2ccccc2c(=O)n1N | 2060 (inactive)
85 | CC1(C)OC(=O)C2=C(C[C@@H](C3CC3)O[C@H]2CCc2cccc(Cl)c2)O1 | 6150 (inactive)
86 | O=c1oc2ccccc2c(=O)c2ccccc12 | 3730 (inactive)
87 | Cc1cccc(N=C2NC(=O)CS2)c1C | 7480 (inactive)
88 | COC(=O)c1ccc(C(=O)OC)c(NC(=S)N2CCCCC2)c1 | 5240 (inactive)
89 | CN(Cc1ccc2nsnc2c1)Cc1nc(Cc2cccc(F)c2)no1 | 4550 (inactive)
90 | COc1ccc(OC)c(Cc2nnc(CCC(=O)NC3CCCC3)o2)c1 | 2020 (inactive)
